According to the supplement of paper PMC8728848:
Only a selection was taken, and the strongest signals are over-represented in it overall.

Columns and labels:
Test in all cases: glycan array binding signal (z-score within array); higher = stronger binding
Conditions in all cases: glycan notation: IUPAC condensed, linker removed
[1] = molecular target: Fuc(a1-2)Gal(b1-3)GalNAc(b1-3)Gal(a1-4)Gal(b1-4)Glc
Outline: (§1)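 Glycan array data came from 3228 arrays in the Consortium for Functional Glycomics database, and only arrays with an available protein sequence were kept. Glycan names were put into IUPAC-condensed notation, and columns mapping to the same glycan were averaged. The binding signal is a within-array Z-score, averaged across arrays of one protein sequence run at different concentrations or buffers and across linkers. A negative Z-score can be read as non-binding.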

[2] = molecular target: Fuc(a1-2)Gal(b1-3)GlcNAc(b1-2)Man(a1-3)[Fuc(a1-2)Gal(b1-3)GlcNAc(b1-2)Man(a1-6)]Man(b1-4)GlcNAc(b1-4)[Fuc(a1-6)]GlcNAc
Outline: as §1

[3] = molecular target: Fuc(a1-2)Gal(b1-3)[Fuc(a1-4)]GlcNAc
Outline: as §1

Fuc(a1-2)Gal6S(b1-4)Glc = molecular target: Fuc(a1-2)Gal6S(b1-4)Glc
Outline: as §1

Fuc(a1-4)GlcNAc = molecular target: Fuc(a1-4)GlcNAc
Outline: as §1

Fuc(b1-3)GlcNAc = molecular target: Fuc(b1-3)GlcNAc
Outline: as §1

[4] = molecular target: Gal(a1-3)Gal(b1-4)GlcNAc(b1-2)Man
Outline: as §1

[5] = molecular target: Gal(a1-3)Gal(b1-4)GlcNAc(b1-3)GalNAc
Outline: as §1

[6] = molecular target: Gal(a1-4)Gal(b1-4)GlcNAc(b1-3)Gal(b1-4)Glc
Outline: as §1

Gal(b1-3)GalNAc(b1-3)Gal = molecular target: Gal(b1-3)GalNAc(b1-3)Gal
Outline: as §1

[7] = molecular target: Gal(b1-3)GlcNAc(b1-2)Man(a1-3)[Gal(b1-3)GlcNAc(b1-2)Man(a1-6)]Man(b1-4)GlcNAc(b1-4)[Fuc(a1-6)]GlcNAc
Outline: as §1

[8] = molecular target: Gal(b1-3)[Fuc(a1-4)]GlcNAc(b1-2)Man
Outline: as §1

[9] = molecular target: Gal(b1-4)GlcNAc(b1-2)Man(a1-3)[Gal(b1-4)GlcNAc(b1-2)Man(a1-6)]Man(b1-4)GlcNAc(b1-4)[Fuc(a1-6)]GlcNAc
Outline: as §1

[10] = molecular target: Gal(b1-4)GlcNAc(b1-2)Man(a1-3)[Gal(b1-4)GlcNAc(b1-2)Man(a1-6)][Gal(b1-4)GlcNAc(b1-4)]Man(b1-4)GlcNAc(b1-4)[Fuc(a1-6)]GlcNAc
Outline: as §1

[11] = molecular target: Gal(b1-4)GlcNAc(b1-2)Man(a1-6)Man(b1-4)GlcNAc(b1-4)GlcNAc
Outline: as §1

[12] = molecular target: Gal(b1-4)GlcNAc(b1-2)[Gal(b1-4)GlcNAc(b1-6)]Man(a1-6)[Gal(b1-4)GlcNAc(b1-2)Man(a1-3)]Man(b1-4)GlcNAc(b1-4)[Fuc(a1-6)]GlcNAc
Outline: as §1

[13] = molecular target: Gal(b1-4)GlcNAc(b1-3)Gal(b1-3)GalNAc
Outline: as §1

[14] = molecular target: Gal(b1-4)GlcNAc(b1-3)Gal(b1-4)GlcNAc
Outline: as §1

[15] = molecular target: Gal(b1-4)GlcNAc(b1-3)Gal(b1-4)GlcNAc(b1-2)Man(a1-3)[Gal(b1-4)GlcNAc(b1-3)Gal(b1-4)GlcNAc(b1-2)Man(a1-6)]Man(b1-4)GlcNAc(b1-4)[Fuc(a1-6)]GlcNAc
Outline: as §1

[16] = molecular target: Gal(b1-4)GlcNAc(b1-3)Gal(b1-4)GlcNAc(b1-3)Gal(b1-4)GlcNAc(b1-2)Man(a1-3)[Gal(b1-4)GlcNAc(b1-3)Gal(b1-4)GlcNAc(b1-3)Gal(b1-4)GlcNAc(b1-2)Man(a1-6)]Man(b1-4)GlcNAc(b1-4)[Fuc(a1-6)]GlcNAc
Outline: as §1

[17] = molecular target: Gal(b1-4)GlcNAc(b1-3)Gal(b1-4)GlcNAc(b1-3)Gal(b1-4)GlcNAc(b1-3)Gal(b1-4)GlcNAc(b1-2)Man(a1-3)[Gal(b1-4)GlcNAc(b1-3)Gal(b1-4)GlcNAc(b1-3)Gal(b1-4)GlcNAc(b1-3)Gal(b1-4)GlcNAc(b1-2)Man(a1-6)]Man(b1-4)GlcNAc(b1-4)[Fuc(a1-6)]GlcNAc
Outline: as §1

[18] = molecular target: Gal(b1-4)GlcNAc(b1-3)Gal(b1-4)GlcNAc(b1-3)Gal(b1-4)GlcNAc(b1-3)Gal(b1-4)GlcNAc(b1-3)Gal(b1-4)GlcNAc(b1-2)Man(a1-3)[Gal(b1-4)GlcNAc(b1-3)Gal(b1-4)GlcNAc(b1-3)Gal(b1-4)GlcNAc(b1-3)Gal(b1-4)GlcNAc(b1-3)Gal(b1-4)GlcNAc(b1-2)Man(a1-6)]Man(b1-4)GlcNAc(b1-4)[Fuc(a1-6)]GlcNAc
Outline: as §1

[19] = molecular target: Gal(b1-4)GlcNAc(b1-3)Gal(b1-4)GlcNAc(b1-6)[Gal(b1-3)]GalNAc
Outline: as §1

Gal6S(b1-3)GlcNAc6S = molecular target: Gal6S(b1-3)GlcNAc6S
Outline: as §1

Gal6S(b1-4)Glc6S = molecular target: Gal6S(b1-4)Glc6S
Outline: as §1

GalNAc4S6S(b1-4)GlcNAc = molecular target: GalNAc4S6S(b1-4)GlcNAc
Outline: as §1

[20] = molecular target: GlcNAc(a1-3)Gal(b1-4)GlcNAc
Outline: as §1

[21] = molecular target: GlcNAc(b1-2)[GlcNAc(b1-6)]Man(a1-6)[GlcNAc(b1-2)Man(a1-3)]Man(b1-4)GlcNAc(b1-4)[Fuc(a1-6)]GlcNAc
Outline: as §1

[22] = molecular target: GlcNAc(b1-3)Gal(b1-4)GlcNAc(b1-2)Man(a1-3)[GlcNAc(b1-3)Gal(b1-4)GlcNAc(b1-2)Man(a1-6)]Man(b1-4)GlcNAc(b1-4)GlcNAc
Outline: as §1

[23] = molecular target: GlcNAc(b1-3)Gal(b1-4)GlcNAc(b1-3)Gal(b1-4)GlcNAc(b1-2)Man(a1-3)[GlcNAc(b1-3)Gal(b1-4)GlcNAc(b1-3)Gal(b1-4)GlcNAc(b1-2)Man(a1-6)]Man(b1-4)GlcNAc(b1-4)[Fuc(a1-6)]GlcNAc
Outline: as §1

Kdn(a2-3)Gal(b1-3)GalNAc = molecular target: Kdn(a2-3)Gal(b1-3)GalNAc
Outline: as §1

[24] = molecular target: Man(a1-3)[Man(a1-6)]Man(b1-4)GlcNAc(b1-4)[Fuc(a1-6)]GlcNAc
Outline: as §1

[25] = molecular target: Neu5Ac(a2-3)Gal(b1-3)GlcNAc(b1-2)[Neu5Ac(a2-3)Gal(b1-3)GlcNAc(b1-4)]Man(a1-6)[Neu5Ac(a2-3)Gal(b1-3)GlcNAc(b1-2)Man(a1-3)]Man(b1-4)GlcNAc(b1-4)GlcNAc
Outline: as §1

[26] = molecular target: Neu5Ac(a2-3)Gal(b1-3)GlcNAc6S
Outline: as §1

[27] = molecular target: Neu5Ac(a2-3)Gal(b1-4)GlcNAc(b1-2)Man(a1-3)[Neu5Ac(a2-3)Gal(b1-4)GlcNAc(b1-2)Man(a1-6)]Man(b1-4)GlcNAc(b1-4)[Fuc(a1-6)]GlcNAc
Outline: as §1

[28] = molecular target: Neu5Ac(a2-6)Gal(b1-4)GlcNAc(b1-2)Man(a1-3)[Neu5Ac(a2-3)Gal(b1-4)GlcNAc(b1-2)Man(a1-6)]Man(b1-4)GlcNAc(b1-4)GlcNAc
Outline: as §1

[29] = molecular target: Neu5Ac(a2-6)Gal(b1-4)GlcNAc(b1-2)Man(a1-3)[Neu5Ac(a2-6)Gal(b1-4)GlcNAc(b1-2)Man(a1-6)]Man(b1-4)GlcNAc(b1-4)[Fuc(a1-6)]GlcNAc
Outline: as §1

[30] = molecular target: Neu5Ac(a2-6)Gal(b1-4)GlcNAc(b1-6)[Gal(b1-3)GlcNAc(b1-3)]Gal(b1-4)Glc
Outline: as §1

[31] = molecular target: Neu5Ac(a2-8)Neu5Ac(a2-8)Neu5Ac(a2-3)[GalNAc(b1-4)]Gal(b1-4)Glc
Outline: as §1

Neu5Ac(b2-6)GalNAc = molecular target: Neu5Ac(b2-6)GalNAc
Outline: as §1

B1: BTL (Bryothamnion triquetrum) (protein)
chain: ADPICGSSGYSCTTPAILTPKSPGSFPSGYSKVIVTGVGGSYSVYIHRPDGFKVYKASEGGCASFGSYSGGGNSEVGKYGSGGTVVAVACK
glycan array binding signal (z-score) [1]: -0.262 | glycan array binding signal (z-score) [2]: 2.75 | glycan array binding signal (z-score) [3]: -0.245 | glycan array binding signal (z-score) (Fuc(a1-2)Gal6S(b1-4)Glc): -0.244 | glycan array binding signal (z-score) (Fuc(a1-4)GlcNAc): -0.199 | glycan array binding signal (z-score) (Fuc(b1-3)GlcNAc): -0.257 | glycan array binding signal (z-score) [4]: -0.311 | glycan array binding signal (z-score) [5]: -0.244 | glycan array binding signal (z-score) [6]: -0.208 | glycan array binding signal (z-score) (Gal(b1-3)GalNAc(b1-3)Gal): -0.22 | glycan array binding signal (z-score) [7]: 4.76 | glycan array binding signal (z-score) [8]: -0.111 | glycan array binding signal (z-score) [9]: 4.92 | glycan array binding signal (z-score) [10]: 0.352 | glycan array binding signal (z-score) [11]: -0.192 | glycan array binding signal (z-score) [12]: 6.49 | glycan array binding signal (z-score) [13]: -0.107 | glycan array binding signal (z-score) [14]: -0.27 | glycan array binding signal (z-score) [15]: 6.38 | glycan array binding signal (z-score) [16]: 5.89 | glycan array binding signal (z-score) [17]: 4.48 | glycan array binding signal (z-score) [18]: 4.45 | glycan array binding signal (z-score) [19]: -0.128 | glycan array binding signal (z-score) (Gal6S(b1-3)GlcNAc6S): -0.24 | glycan array binding signal (z-score) (Gal6S(b1-4)Glc6S): -0.18 | glycan array binding signal (z-score) (GalNAc4S6S(b1-4)GlcNAc): -0.129 | glycan array binding signal (z-score) [20]: -0.194 | glycan array binding signal (z-score) [21]: 4.85 | glycan array binding signal (z-score) [22]: -0.193 | glycan array binding signal (z-score) [23]: 4.09 | glycan array binding signal (z-score) (Kdn(a2-3)Gal(b1-3)GalNAc): -0.259 | glycan array binding signal (z-score) [24]: 4.2 | glycan array binding signal (z-score) [25]: -0.099 | glycan array binding signal (z-score) [26]: -0.24 | glycan array binding signal (z-score) [27]: 5.15 | glycan array binding signal (z-score) [28]: -0.249 | glycan array binding signal (z-score) [29]: 8.12 | glycan array binding signal (z-score) [30]: -0.204 | glycan array binding signal (z-score) [31]: -0.289 | glycan array binding signal (z-score) (Neu5Ac(b2-6)GalNAc): -0.274
